# High-throughput results deposited in PubChem by National Center for Advancing Translational Sciences (NCATS).
# In the library only some 18% were active in any assay of this set; here they are far more common.
# CtBP-E1A inh = qHTS Assay for Inhibitors of the CtBP/E1A Interaction | CtBP / adenovirus E1A interaction (AlphaScreen) | AlphaScreen GST-E1A/His-CtBP binding, 1536-well; hits give low values | activity change, % (concentration not given with the values) | hit rate 0.49% among 340,000 | AID 651724, 2012; in the data active means activity change below about -65%; inconclusive means mostly about -30% to -63%
#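 Steps: dispense buffer (Tris pH 8.0, NaCl 300 mM, TCEP 1 mM, BSA, Tween 20); add 5X protein mix (GST-E1A, His-CtBP, 125 nM each); pin 23 nL compound; 2 h at 37 °C, dark; add 5X beads (50 ug/mL); 1 h; read.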
# Six1-Eya2 blk = qHTS Assay for Inhibitors of the Six1/Eya2 Interaction; Homeobox protein SIX1 (Homo sapiens) + Protein phosphatase EYA2 (Homo sapiens), …; activity change, % (no concentration beside the values); hit rate 0.56% among 360,000; AlphaScreen GST-Six1/His-Eya2 binding, biochemical; hits give low values; AID 651725, 2012; in the data active means activity change below about -65%; inconclusive means mostly about -30% to -63%
# Target sequence (O00167 whole entry, looked up): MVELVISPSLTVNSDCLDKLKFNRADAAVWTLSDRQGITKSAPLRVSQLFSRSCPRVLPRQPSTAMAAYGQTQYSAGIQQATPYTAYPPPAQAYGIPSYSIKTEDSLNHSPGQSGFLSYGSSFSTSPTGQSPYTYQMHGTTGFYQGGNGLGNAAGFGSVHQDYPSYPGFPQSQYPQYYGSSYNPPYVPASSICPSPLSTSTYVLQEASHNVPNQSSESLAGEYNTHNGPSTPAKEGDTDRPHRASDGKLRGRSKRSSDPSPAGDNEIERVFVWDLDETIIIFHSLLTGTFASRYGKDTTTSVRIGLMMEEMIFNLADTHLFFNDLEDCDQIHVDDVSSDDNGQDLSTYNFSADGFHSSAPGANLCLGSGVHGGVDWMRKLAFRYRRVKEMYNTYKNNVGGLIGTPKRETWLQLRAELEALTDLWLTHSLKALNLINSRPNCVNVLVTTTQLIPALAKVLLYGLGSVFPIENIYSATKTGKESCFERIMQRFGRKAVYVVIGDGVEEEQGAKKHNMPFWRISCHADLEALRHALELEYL
# Target sequence (Q15475 whole entry, looked up): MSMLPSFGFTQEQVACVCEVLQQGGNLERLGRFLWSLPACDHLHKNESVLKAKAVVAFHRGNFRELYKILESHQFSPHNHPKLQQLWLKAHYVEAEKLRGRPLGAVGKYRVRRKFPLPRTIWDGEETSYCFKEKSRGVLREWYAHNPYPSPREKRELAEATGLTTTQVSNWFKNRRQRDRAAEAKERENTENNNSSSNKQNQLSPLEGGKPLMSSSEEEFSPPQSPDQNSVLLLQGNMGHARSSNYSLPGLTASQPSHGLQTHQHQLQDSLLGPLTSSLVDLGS
#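 GST-Six1 + His-Eya2 (5X stock: 250/500 nM); Tris pH 8.0, 300 mM NaCl, 0.05% BSA, 0.02% Tween 20; GSH donor/Ni acceptor beads; 1 h 37 °C dark; AlphaScreen readout.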
# TDP1 cell CPT = qHTS for Inhibitors of human tyrosyl-DNA phosphodiesterase 1 (TDP1): qHTS in cells in presence of CPT; chicken DT40 Tdp1-/-;hTDP1 cells + 20 nM CPT, ATP luminescence, 48 h; Potency, µM (highest dose often 46.2 µM), inactives show at the top dose activity change, negative = growth inhibition, usual class: inhibitors; hit rate 12% among 420,000; AID 686979, 2013; further: potency means the concentration at half of the fitted maximal effect; nearly all actives have a fitted effect of over 55% in size
#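 Chicken DT40 Tdp1-/- cells stably complemented with human TDP1 were seeded at 400 cells/well in medium containing 20 nM camptothecin, exposed to pin-transferred compounds, and grown at 37 °C for at least 48 hr. Viability was read as ATP luminescence.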
# TDP1 inh = qHTS Assay for Inhibitors of Tyrosyl-DNA Phosphodiesterase (TDP1) | Tyrosyl-DNA phosphodiesterase 1 (Homo sapiens), Q9NUW8 | recombinant TDP1, AlphaScreen DNA substrate cleavage | Potency, µM (titrated, usually from 130 µM), for the others: at the top dose activity change, negative = inhibition, hits mostly inhibitors | hit rate 0.28% among 350,000; further: potency means the concentration at half of the fitted maximal effect; nearly all actives have a fitted effect of over 40% in size
#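 Compounds were preincubated with Tdp1 (1 nM final) for 15 min at room temperature before substrate (15 nM final) started a 5 min reaction; beads (10 ug/ml final) were then added for 10 min before AlphaScreen detection.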
# TDP1 cell noCPT = qHTS for Inhibitors of human tyrosyl-DNA phosphodiesterase 1 (TDP1): qHTS in cells in absence of CPT; DT40 Tdp1-/- hTDP1 cells, no CPT, ATP luminescence, 48 h; Potency, µM (top dose mostly 46.2 µM), for the others: at the top dose activity change, negative = growth inhibition, actives largely listed as inhibitors; hit rate 15% among 420,000; AID 686978, 2013; further: potency means the concentration at half of the fitted maximal effect; nearly all actives have a fitted effect of over 55% in size
#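 Compound effects on proliferation are scored in DT40 Tdp1-/-;hTDP1 cells in the absence of CPT. ATP levels (CellTiter-Glo luminescence) are recorded after a ≥48 hr, 37 °C incubation.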
# IL1B secr inh = qHTS for Inhibitors of Inflammasome Signaling: IL-1-beta AlphaLISA Primary Screen | THP-1 LPS/ATP IL-1B secretion, AlphaLISA, 16 h; hits give low values | AID 743279, 2014 | activity change, % at 57.5 µM | hit rate 4.7% among 360,000; in the data active means activity change below about -50%; inconclusive means mostly about -30% to -49%
#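 THP-1 cells pretreated 1 hr with compounds (up to 57.5 uM final), then stimulated with LPS (250 ng/mL final) plus ATP (1.25 mM final); secreted IL-1B measured by AlphaLISA after 16 hr, decreased signal indicating inhibition.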
# Numbers without * were called inactive; i = inactive; u = inconclusive; x = not tested or not shown; [ ] = remark or other dose. Unless noted, the call rests on the fitted dose curve; in most records, active means well fitted curve in the direction sought with a large enough effect; inconclusive means small, poorly fitted or top-dose-only effect, or another doubt; inactive means no such curve, though single readings can be large; an effect the other way counts as inactive or inconclusive. On the % scale 0 is the no-effect control and ±100 the full control effect.
SMILES,CtBP-E1A inh,Six1-Eya2 blk,TDP1 cell CPT,TDP1 inh,TDP1 cell noCPT,IL1B secr inh
CC1Cc2ccccc2N1S(=O)(=O)c1cccc(C(=O)N2CCCCC2)c1 (stereo not drawn),-8.1,-13.9,20.6µM*,0.1%,16.4µM*,u
O=C(NCC1CCCCC1)c1cccc(-c2ccc(O)cc2)c1,11.1,0.6,u,-1.2%,20.6µM*,-52.7*
Cc1csc(N2CCCC2c2nc3cc(C(F)(F)F)ccc3n2CCOCCO)n1 (stereo not drawn),2.6,-28.7,9.2µM*,x,u,-14.5
Cc1ccc(S(=O)(=O)CCC(=O)OCC(=O)NCCc2ccccc2)cc1,1.0,4.6,11.2%,0.0%[0.505 µM],-2.4%,5.4
CN1CCC(N2CCN(C3CN(C4CCCCC4)S(=O)(=O)C3)CC2)CC1 (stereo not drawn),4.6,8.2,6.1%,x,1.1%,0.0
Nc1nc(N)nc(-c2ccccn2)n1,-72.6*,-81.1*,9.8%,0.0%,2.7%,7.5
CSCCC(c1nnnn1-c1c(C)cccc1C)N1CCN(C/C=C/c2ccccc2)CC1 (stereo not drawn),-8.6,-25.7,u,x,18.4µM*,-59.3*
CCOC(=O)C1=C(C)Nc2nc3ccccc3n2C1c1ccccc1 (stereo not drawn),3.4,2.2,-21.6%,-1.4%,-29.4%,-6.8
CN1OC[C@@H]2CN(C(=O)CCc3ccccc3)[C@H](c3cccc(N4CCOCC4)c3)C[C@@H]21,6.2,1.6,3.2%,x,14.0%,-5.3
OCc1cn(-c2ccccc2)nc1-c1ccc2c(c1)OCCO2,-1.0,-0.2,u,-6.8%,23.1µM*,-22.6
Cc1ccccc1NC(=O)CSc1nc(-c2ccccc2C)nc2cc(=O)[nH]n12,x,x,-10.0%,7.9%,u,x
C[N+](C)(C)C/C=C1/COCO1,2.9,1.2,18.4µM*,4.0%,u,-8.8
Cc1cc(C)cc(NC(=O)c2cc(C)n(Cc3cccs3)c2C)c1,-1.7,4.1,29.1µM*,-3.8%,18.4µM*,-9.0
COCC(C)NC(=O)C1=CC(c2ccc3c(c2)OCO3)=NS(=O)(=O)N1C (stereo not drawn),x,x,15.6%,5.7%,-5.6%,x
COc1ccc(CCNC(=O)c2c(-c3ccccc3)noc2C)cc1OC,9.1,-2.1,-27.4%,0.0%,-18.9%,-1.0
COc1ccc(-c2cc3c(=O)n(CC(=O)Nc4ccccc4C(F)(F)F)ccn3n2)cc1OC,x,x,-7.1%,6.2%,-22.5%,x
COc1ccc(NC(=O)C2CC(=O)OC2(C)C)cc1 (stereo not drawn),6.8,3.4,-28.2%,0.0%,-12.5%,-12.0
COc1ccccc1-n1c(SCC(=O)Nc2ccccc2F)nc2[nH]ncc2c1=O,6.2,-8.1,12.6µM*,0.5%,-22.4%,-8.5
CC(Oc1nc2c(c(=O)n(C)c(=O)n2C)n1C)C1CCCCC1 (stereo not drawn),8.5,-13.2,23.1µM*,x,16.4µM*,0.0
COCCN(CC(=O)Nc1cccc(C)c1C)C(=O)Cc1cccs1,7.9,0.7,-19.6%,0.5%,21.5%,-2.9
CCOC(=O)[C@]12CCCC=C1N(Cc1ccco1)C(=O)[C@H](CC(=O)NCc1cccc(C(F)(F)F)c1)C2,-2.4,2.8,u,x,18.4µM*,0.0
Cc1ccccc1-c1noc(CNC(=O)COc2ccccc2)n1,17.2,5.7,4.7%,1.0%,1.7%,7.4
COc1ccc(NC(=O)NNC(=O)COc2ccc(Cl)cc2C)cc1OC,2.3,-13.7,-7.9%,2.2%,-15.3%,i
COC(=O)c1scc(S(C)(=O)=O)c1-n1cccc1,5.3,-4.2,-21.4%,x,-19.4%,11.8
CC(=O)NCCNC(=O)C1(C)Cc2c(-c3ccccc3)ccnc2O1 (stereo not drawn),0.3,4.3,-15.5%,x,-12.7%,8.0
SMILES,CtBP-E1A inh,Six1-Eya2 blk,TDP1 cell CPT,TDP1 inh,TDP1 cell noCPT,IL1B secr inh
COc1cccc2c1C(=O)c1c(O)c3c(c(O)c1C2=O)CC(O)(C(C)=O)CC3OC1CC(O)C(O)C(C)O1 (stereo not drawn),-20.8,-18.8,1.16µM*,x,0.82µM*,-103.3*
CCOC(=O)C1CCCC12Nc1cccc3cccc(c13)N2 (stereo not drawn),-7.3,-8.5,18.4µM*,x,14.6µM*,-10.7
COc1ccc(OC(F)(F)F)cc1CC1(C)C(=O)Nc2cccc(Cl)c21 (stereo not drawn),2.3,4.2,u,x,14.6µM*,0.0
O=C(NNC(=O)c1csc(-c2cnccc2C(F)(F)F)n1)c1ccc(C(F)(F)F)cc1,-3.3,0.7,u,8.7%,16.4µM*,99.4
O=S(=O)(NCC1CCCN(Cc2ccccc2)C1)c1cccc2cccnc12 (stereo not drawn),-0.1,-5.3,-2.0%,3.3%,-4.3%,u
Cc1ccc(NC(=O)C(=O)NCC(c2cccnc2)N2CCc3ccccc3C2)cc1 (stereo not drawn),x,x,20.6µM*,5.2%,16.4µM*,x
CCOC(=O)c1cnc2cc(Cl)c(OC)cc2c1NCC1CCCO1 (stereo not drawn),5.7,7.2,u,8.8%,14.6µM*,u
O=C(NCCc1ccccc1)C(=O)NCC(c1ccco1)S(=O)(=O)c1cccs1 (stereo not drawn),x,x,u,10.4%,u,x
